Test results as given in PubChem BioAssay (NCATS).
Several values for one entry are separate records, joined by “and”; a condition that tells them apart may be missing. Equal values may be shown once. Records with an inconclusive call do not appear. More than one record can exist for a structure, and the calls need not agree. Activity calls are given as the source filed them. Calls follow the shape of the dose curve; as a rule, active = well fitted curve in the direction sought with a large enough effect; inconclusive = small, poorly fitted or top-dose-only effect, or another doubt; inactive = no such curve, though single readings can be large; an effect the other way counts as inactive or inconclusive.

Key:
[1] = BET inhibitor-based combinations targeting novel dependencies in MECOM-rearranged (r) AML: SET-2 cell line (AID 2202231); details: SET-2 AML cells viability, CellTiter-Glo luminescence, 48 h; viability: stronger effect = lower value, concentration not given here; also: nearly all actives have a fitted effect of over 35% in size;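 as to viability: plate controls were DMSO treated cells for no effect and wells without cells for full effect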
Method in brief: (§1)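 A 48 hr incubation preceded viability reading by CellTiter-Glo, with 15 min room-temperature development. Dose series had 11 points; normalization used DMSO and empty wells; AUC was computed and mean-centered per line as Z-AUC.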

[2] = BET inhibitor-based combinations targeting novel dependencies in MECOM-rearranged (r) AML: OCI-AML3 cell line (AID 2202232); details: CellTiter-Glo luminescence, 48 h; Potency: OCI-AML3 viability; series mostly up to 46 µM; also: nearly all actives have a fitted effect of over 35% in size
Method in brief: as §1

[3] = BET inhibitor-based combinations targeting novel dependencies in MECOM-rearranged (r) AML: MV-4-11 cell line (AID 2202233); details: MV-4-11 AML viability, CellTiter-Glo luminescence, 48 h; series mostly up to 46 µM; also: nearly all actives have a fitted effect of over 45% in size
Method in brief: (§2)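 Each compound is tested in an 11-point concentration series against 500 seeded cells/well for 48 hr. The luminescent viability signal is normalized to DMSO and blank wells, then reduced to AUC and a cell-line-centred Z-AUC.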

[4] = BET inhibitor-based combinations targeting novel dependencies in MECOM-rearranged (r) AML: HNT-34 cell line (AID 2202234); details: HNT-34 AML viability, CellTiter-Glo luminescence, 48 h; series mostly up to 46 µM; also: nearly all actives have a fitted effect of over 35% in size
Method in brief: as §2

[5] = BET inhibitor-based combinations targeting novel dependencies in MECOM-rearranged (r) AML: UCSD-AML1 cell line (AID 2202235); details: UCSD-AML1 AML cells viability, CellTiter-Glo, 48 h; series mostly up to 46 µM; also: nearly all actives have a fitted effect of over 40% in size
Method in brief: as §2

[6] = BET inhibitor-based combinations targeting novel dependencies in MECOM-rearranged (r) AML: AML-191 cell line (AID 2202236; also: nearly all actives have a fitted effect of over 35% in size); details: AML-191 viability, CellTiter-Glo luminescence, 48 h; series mostly up to 46 µM
Method in brief: as §1

[7] = BET inhibitor-based combinations targeting novel dependencies in MECOM-rearranged (r) AML: AML-194 cell line (AID 2202237; also: nearly all actives have a fitted effect of over 40% in size); details: AML-194 (MECOM-r AML) viability, CellTiter-Glo, 48 h; series mostly up to 46 µM
Method in brief: as §1
Potency is read from the fitted curve at half-maximal effect.

Row | Structure (SMILES) | Potency [1] | Potency [2] | Potency [3] | Potency [4] | Potency [5] | Potency [6] | Potency [7] | viability [1]
1 | Nc1cc(C(F)(F)F)c(-c2nc(N3CCOCC3)nc(N3CCOCC3)n2)cn1 | 9340 nM (active) | 3720 nM (active) | 3720 nM (active) | 2630 nM (active) | 0.934 µM (active) | 2630 nM (active) | 2350 nM (active) | –
2 | CCc1c(-c2ccccc2C)nc2c(C#N)c[nH]n2c1=O | – | inactive | inactive | inactive | 1.2 nM (active) and inactive | inactive | inactive | 112% (inactive) and 125% (inactive)
3 | C=CC(=O)Nc1cccc(Oc2nc(Nc3ccc(N4CCN(C)CC4)cc3)nc3ccsc23)c1 | 26300 nM (active) | 10500 nM (active) | 8330 nM (active) | 8330 nM (active) | 9.34 µM (active) | 23500 nM (active) | 14800 nM (active) | –
4 | CCN(CC)CCNc1ccc(C)c2sc3ccccc3c(=O)c12 | 18600 nM (active) | 14800 nM (active) | 7420 nM (active) | 16600 nM (active) | 16.6 µM (active) | 16600 nM (active) | 16600 nM (active) | –
5 | CN(C)C(=O)COC(=O)Cc1ccc(OC(=O)c2ccc(N=C(N)N)cc2)cc1 | – | inactive | inactive | inactive | inactive | inactive | inactive | 115% (inactive)
6 | O=C([O-])C[O-].[Pt+2] | – | inactive | inactive | inactive | inactive | inactive | inactive | 115% (inactive)
7 | COc1cccc2c1C(=O)c1c(O)c3c(c(O)c1C2=O)C[C@@](O)(/C(CO)=N/NC(=O)CCCCCN1C(=O)C=CC1=O)C[C@@H]3O[C@H]1C[C@H](N)[C@H](O)[C@H](C)O1 | 2950 nM (active) | 417 nM (active) | 186 nM (active) | 934 nM (active) | 0.525 µM (active) | 1050 nM (active) | 934 nM (active) | –
8 | CCN(CC)CCNC(=O)c1c(C)[nH]c(/C=C2/C(=O)Nc3ccc(-c4csc(-c5ccccc5)n4)cc32)c1C | 9340 nM (active) | 18600 nM (active) | 1180 nM (active) | 26300 nM (active) | 9.34 µM (active) | 7420 nM (active) | 7420 nM (active) | –
9 | CCS(=O)(=O)Nc1ccc(Oc2ccc(F)cc2F)c(-c2cn(C)c(=O)c3[nH]ccc23)c1 | 52.5 nM (active) | 11.8 nM (active) | 8.3 nM (active) | 74.2 nM (active) | 0.132 µM (active) | 74.2 nM (active) | 83.3 nM (active) | –
10 | C=CC(=O)N1CC/C(=C\c2ccc(F)c([N+](=O)[O-])c2)C(=O)/C(=C/c2ccc(F)c([N+](=O)[O-])c2)C1 | 148 nM (active) | 52.5 nM (active) | 59 nM (active) | 186 nM (active) | 0.166 µM (active) | 209 nM (active) | 372 nM (active) | –
11 | C[C@@H]1COCCN1c1cc(-c2ccnn2C)c2ccnc(-c3ccn[nH]3)c2n1 | 83.3 nM (active) | 52.5 nM (active) | 118 nM (active) | 296 nM (active) | 0.0661 µM (active) | 296 nM (active) | 332 nM (active) | –
12 | COc1cc2c3c(n(CCCN4CCOCC4)c(=O)c2cc1OC)-c1cc2c(cc1C3=O)OCO2 | 105 nM (active) | 33.2 nM (active) | 83.3 nM (active) | 93.4 nM (active) | 0.0934 µM (active) | 105 nM (active) | 417 nM (active) | –
13 | COc1cc(C)[nH]c(=O)c1CN1CCc2c(Cl)cc([C@H](OC)C3COC3)c(Cl)c2C1=O | – | inactive | inactive | inactive | inactive | inactive | inactive | 112% (inactive)
14 | O=C(NO)c1cnc(N2C[C@H]3C[C@@H]2CN3c2cc(C(F)(F)F)ccn2)nc1 | 2350 nM (active) | 3720 nM (active) | 2090 nM (active) | 3720 nM (active) | 3.72 µM (active) | 4170 nM (active) | 4170 nM (active) | –
15 | COc1cc(O)c2c(c1)C1OC1C[C@H](O)[C@H](O)C(=O)C=CC[C@H](C)OC2=O (stereo not given in full) | 5900 nM (active) | 742 nM (active) | 132 nM (active) | 934 nM (active) | 1.48 µM (active) | 1320 nM (active) | 1480 nM (active) | –
16 | O=C(CCCCCCC(=O)N/N=C/c1ccc(N(c2ccccc2)c2ccccc2)cc1)NO | 7420 nM (active) | 13200 nM (active) | 4680 nM (active) | 4680 nM (active) | 7.42 µM (active) | 6610 nM (active) | 7420 nM (active) | –
17 | Cc1ccc(NC(=O)c2ccc3c(c2)OCCO3)cc1NC(=O)c1ccc2nc(OCCN3CCCC3)ccc2c1 | 144 nM (active) | 257 nM (active) | 91 nM (active) | 45.6 nM (active) | 0.129 µM (active) | 162 nM (active) | 204 nM (active) | –
18 | CN(C)C(N)=NC(=N)N | – | inactive | inactive | inactive | inactive | inactive | inactive | 120% (inactive)

Row | Structure (SMILES) | Potency [1] | Potency [2] | Potency [3] | Potency [4] | Potency [5] | Potency [6] | Potency [7] | viability [1]
19 | Nc1nc(Nc2ccc3c(c2)CC[C@@H](N2CCCC2)CC3)nn1-c1cc2c(nn1)-c1ccccc1CCC2 | 23500 nM (active) | 18600 nM (active) | 2630 nM (active) | 7420 nM (active) | 18.6 µM (active) | 18600 nM (active) | 20900 nM (active) | –
20 | COC(=O)[C@@H]1CC2=CC(=O)CC[C@]2(C)[C@@]23O[C@@H]2C[C@@]2(C)[C@@H](CC[C@@]24CCC(=O)O4)[C@H]13 | – | inactive | inactive | inactive | inactive | inactive | inactive | 106% (inactive)
21 | Nc1cc(COc2c(Cl)cc(C[C@H](N)C(=O)O)cc2Cl)c2oc(-c3ccccc3)nc2c1 | 11800 nM (active) | 13200 nM (active) | 10500 nM (active) | inactive | inactive | 20900 nM (active) | inactive | –
22 | CCS(=O)(=O)Nc1ccc2[nH]c(O)c(C(=Nc3ccc(CN4CCCCC4)cc3)c3ccccc3)c2c1 | 2630 nM (active) | 235 nM (active) | 29.5 nM (active) | 148 nM (active) | 0.833 µM (active) | 66.1 nM (active) | 93.4 nM (active) | –
23 | CCC(C(=O)O)C1CCC(C)C(C(C)C(O)C(C)C(=O)C(CC)C2OC3(C=CC(O)[C@@]4(CC[C@](C)(C5CC[C@@](O)(CC)C(C)O5)O4)O3)C(C)CC2C)O1 (stereo not given in full) | 5250 nM (active) | 1480 nM (active) | 1660 nM (active) | 525 nM (active) | 13.2 µM (active) | 2350 nM (active) | 1180 nM (active) | –
24 | CCc1c(C(=O)NNC(=O)[C@@H](O)c2cc(F)cc(F)c2)ccc(O)c1C | – | inactive | inactive | inactive | 7.42 µM (active) | inactive | inactive | 97.8% (inactive)
25 | CC(C)(O)[C@H]1CC[C@@](C)([C@H]2[C@@H](O)C[C@@]3(C)[C@@H]4C[C@H](O[C@@H]5O[C@H](CO)[C@@H](O)[C@H](O)[C@H]5O)[C@H]5C(C)(C)[C@@H](O[C@@H]6OC[C@@H](O)[C@H](O)[C@H]6O)CC[C@@]56C[C@@]46CC[C@]23C)O1 | – | inactive | inactive | inactive | inactive | inactive | inactive | 118% (inactive)
26 | CCc1cc2c(c(OCC(F)(F)F)c(C(=O)NC3CCN(C(=O)CO)CC3)n2C)c(=O)n1CC(=O)c1ccccc1 | – | inactive | inactive | 16600 nM (active) | inactive | inactive | inactive | 103% (inactive)
27 | COc1ccc([C@@H]2CC(=O)c3c(O)cc(O[C@@H]4O[C@H](CO[C@@H]5O[C@@H](C)[C@H](O)[C@@H](O)[C@H]5O)[C@@H](O)[C@H](O)[C@H]4O)cc3O2)cc1O | – | inactive | inactive | inactive | inactive | inactive | inactive | 119% (inactive)
28 | CC1=NN(c2ccc(C(=O)O)cc2)C(=O)/C1=C/c1ccc(-c2cc(C)c(C)cc2[N+](=O)[O-])o1 | – | 235 nM (active) | inactive | inactive | inactive | inactive | inactive | 112% (inactive)
29 | C/C(=N\NC(=S)N1CCC1)c1ccccn1 | 59 nM (active) | 37.2 nM (active) | 37.2 nM (active) | 37.2 nM (active) | 0.0417 µM (active) | 37.2 nM (active) | 41.7 nM (active) | –
30 | O=C(O)/C(S)=C/c1ccc(I)cc1 | – | inactive | inactive | inactive | inactive | inactive | inactive | 112% (inactive)
31 | CC(C)=CCC[C@](C)(O[C@@H]1O[C@H](CO[C@@H]2O[C@H](CO)[C@@H](O)[C@H](O)[C@H]2O)[C@@H](O)[C@H](O)[C@H]1O)[C@H]1CC[C@]2(C)[C@@H]1[C@H](O)C[C@@H]1[C@@]3(C)CC[C@H](O[C@@H]4O[C@H](CO)[C@@H](O)[C@H](O)[C@H]4O[C@@H]4O[C@H](CO)[C@@H](O)[C@H](O)[C@H]4O)C(C)(C)[C@@H]3CC[C@]12C | – | inactive | inactive | inactive | inactive | inactive | inactive | 121% (inactive)
32 | CS(=O)(=O)Nc1cc2occ(NC=O)c(=O)c2cc1Oc1ccccc1 | – | inactive | inactive | inactive | inactive | inactive | inactive | 101% (inactive)
33 | CC(C)C1CCC(C(=O)N[C@H](Cc2ccccc2)C(=O)O)CC1 (stereo not given in full) | – | inactive | inactive | inactive | inactive | inactive | inactive | 115% (inactive)
34 | O=C(Nc1cc(Oc2cc(F)c(NC(=O)C3(C(=O)Nc4ccc(F)cc4)CC3)cc2F)ccn1)C1CC1 | 11800 nM (active) | 11800 nM (active) | 235 nM (active) | 7420 nM (active) | 14.8 µM (active) | 16600 nM (active) | 14800 nM (active) | –
35 | CC1(C)O[C@@H]2C[C@H]3[C@@H]4C[C@H](F)C5=CC(=O)C=C[C@]5(C)[C@@]4(F)[C@@H](O)C[C@]3(C)[C@]2(C(=O)CO)O1 | – | inactive | inactive | inactive | inactive | inactive | inactive | 113% (inactive)
